Results published in the supplement of paper PMC8728848.
About 410 targets per protein were measured; listed, in parts, are those with the strongest signals and a random draw of the rest.

Legend:
Assay in all cases: glycan array binding signal (z-score within array); higher = stronger binding
Conditions in all cases: glycan notation: IUPAC condensed, linker removed
[1] = target: Gal(b1-4)GlcNAc(b1-2)[Gal(b1-4)GlcNAc(b1-4)]Man(a1-3)[GlcNAc(b1-4)][Gal(b1-4)GlcNAc(b1-2)Man(a1-6)]Man(b1-4)GlcNAc(b1-4)GlcNAc
Method in brief: (§1)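 The binding signal is a Z-score computed within each array and averaged over linkers. Arrays of the same protein sequence at different concentrations or buffers were also averaged together. Data originate from 3228 arrays in the Consortium for Functional Glycomics database, kept only where the protein sequence was available.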

[2] = target: Gal(b1-4)GlcNAc(b1-2)[Gal(b1-4)GlcNAc(b1-6)]Man(a1-6)[Gal(b1-4)GlcNAc(b1-2)Man(a1-3)]Man(b1-4)GlcNAc(b1-4)[Fuc(a1-6)]GlcNAc
Method in brief: as §1

[3] = target: Gal(b1-4)GlcNAc(b1-2)[Gal(b1-4)GlcNAc(b1-6)]Man(a1-6)[GlcNAc(b1-4)][Gal(b1-4)GlcNAc(b1-2)[Gal(b1-4)GlcNAc(b1-4)]Man(a1-3)]Man(b1-4)GlcNAc(b1-4)[Fuc(a1-6)]GlcNAc
Method in brief: as §1

[4] = target: Gal(b1-4)GlcNAc(b1-3)Gal(b1-3)GalNAc
Method in brief: as §1

[5] = target: Gal(b1-4)GlcNAc(b1-3)Gal(b1-4)GlcNAc(b1-2)Man(a1-3)[Gal(b1-4)GlcNAc(b1-3)Gal(b1-4)GlcNAc(b1-2)Man(a1-6)]Man(b1-4)GlcNAc(b1-4)[Fuc(a1-6)]GlcNAc
Method in brief: as §1

[6] = target: Gal(b1-4)GlcNAc(b1-3)Gal(b1-4)GlcNAc(b1-2)[Gal(b1-4)GlcNAc(b1-3)Gal(b1-4)GlcNAc(b1-6)]Man(a1-6)[Gal(b1-4)GlcNAc(b1-3)Gal(b1-4)GlcNAc(b1-2)Man(a1-3)]Man(b1-4)GlcNAc(b1-4)[Fuc(a1-6)]GlcNAc
Method in brief: as §1

[7] = target: Gal(b1-4)GlcNAc(b1-3)Gal(b1-4)GlcNAc(b1-3)Gal(b1-4)GlcNAc(b1-3)Gal(b1-4)GlcNAc(b1-2)Man(a1-3)[Gal(b1-4)GlcNAc(b1-3)Gal(b1-4)GlcNAc(b1-3)Gal(b1-4)GlcNAc(b1-3)Gal(b1-4)GlcNAc(b1-2)Man(a1-6)]Man(b1-4)GlcNAc(b1-4)[Fuc(a1-6)]GlcNAc
Method in brief: as §1

[8] = target: Gal(b1-4)GlcNAc(b1-3)Gal(b1-4)GlcNAc(b1-3)Gal(b1-4)GlcNAc(b1-3)Gal(b1-4)GlcNAc(b1-2)[Gal(b1-4)GlcNAc(b1-3)Gal(b1-4)GlcNAc(b1-3)Gal(b1-4)GlcNAc(b1-3)Gal(b1-4)GlcNAc(b1-6)]Man(a1-6)[Gal(b1-4)GlcNAc(b1-3)Gal(b1-4)GlcNAc(b1-3)Gal(b1-4)GlcNAc(b1-3)Gal(b1-4)GlcNAc(b1-2)Man(a1-3)]Man(b1-4)GlcNAc(b1-4)[Fuc(a1-6)]GlcNAc
Method in brief: as §1

Gal3S(b1-3)GalNAc = target: Gal3S(b1-3)GalNAc
Method in brief: as §1

[9] = target: Gal3S(b1-4)[Fuc(a1-3)]GlcNAc6S
Method in brief: as §1

Gal6P(b1-4)GlcNAc = target: Gal6P(b1-4)GlcNAc
Method in brief: as §1

GalNAc(a1-3)GalNAc = target: GalNAc(a1-3)GalNAc
Method in brief: as §1

GalNAc(b1-4)GlcNAc = target: GalNAc(b1-4)GlcNAc
Method in brief: as §1

[10] = target: GalNAc(b1-4)GlcNAc(b1-2)Man(a1-3)[GalNAc(b1-4)GlcNAc(b1-2)Man(a1-6)]Man(b1-4)GlcNAc(b1-4)GlcNAc
Method in brief: as §1

GalNAc(b1-4)GlcNAc6S = target: GalNAc(b1-4)GlcNAc6S
Method in brief: as §1

[11] = target: GlcNAc(a1-4)Gal(b1-4)GlcNAc(b1-3)Gal(b1-4)[Fuc(a1-3)]GlcNAc(b1-3)Gal(b1-4)[Fuc(a1-3)]GlcNAc
Method in brief: as §1

[12] = target: GlcNAc(b1-3)Gal(b1-4)GlcNAc(b1-6)[GlcNAc(b1-3)]Gal(b1-4)GlcNAc
Method in brief: as §1

GlcNAc(b1-3)Man = target: GlcNAc(b1-3)Man
Method in brief: as §1

[13] = target: Neu5Ac(a2-3)Gal(b1-3)GalNAc(b1-4)[Neu5Ac(a2-3)]Gal(b1-4)Glc
Method in brief: as §1

[14] = target: Neu5Ac(a2-3)Gal(b1-3)GlcNAc(b1-2)Man(a1-3)[Neu5Ac(a2-3)Gal(b1-3)GlcNAc(b1-2)Man(a1-6)]Man(b1-4)GlcNAc(b1-4)GlcNAc
Method in brief: as §1

[15] = target: Neu5Ac(a2-3)Gal(b1-4)GlcNAc(b1-3)Gal(b1-4)GlcNAc(b1-6)[Gal(b1-3)]GalNAc
Method in brief: as §1

[16] = target: Neu5Ac(a2-3)Gal(b1-4)[Fuc(a1-3)]GlcNAc(b1-3)Gal
Method in brief: as §1

[17] = target: Neu5Ac(a2-6)Gal(b1-4)GlcNAc(b1-3)Gal(b1-4)GlcNAc
Method in brief: as §1

[18] = target: Neu5Ac(a2-6)Gal(b1-4)GlcNAc(b1-3)Gal(b1-4)GlcNAc(b1-3)Gal(b1-4)GlcNAc(b1-2)Man(a1-3)[Neu5Ac(a2-6)Gal(b1-4)GlcNAc(b1-3)Gal(b1-4)GlcNAc(b1-3)Gal(b1-4)GlcNAc(b1-2)Man(a1-6)]GalNAc
Method in brief: as §1

[19] = target: Neu5Ac(a2-6)Gal(b1-4)GlcNAc(b1-3)GalNAc
Method in brief: as §1

[20] = target: Neu5Ac(a2-6)Gal(b1-4)GlcNAc(b1-6)GalNAc
Method in brief: as §1

[21] = target: Neu5Ac(a2-8)Neu5Ac(a2-3)[GalNAc(b1-4)]Gal(b1-4)Glc
Method in brief: as §1

[22] = target: Neu5Ac(a2-8)Neu5Ac(a2-8)Neu5Ac(a2-8)Neu5Ac(a2-3)[GalNAc(b1-4)]Gal(b1-4)Glc
Method in brief: as §1

[23] = target: Neu5Gc(a2-3)Gal(b1-3)[Fuc(a1-4)]GlcNAc
Method in brief: as §1

B1: SHCBP1-GST (Homo sapiens), Q8NEM2 (protein)
chain: MADGSLTGGGLEAAAMAPERMGWAVEQELASLEKGLFQDEDSCSDCSYRDKPGSSLQSFMPEGKTFFPEIFQTNQLLFYERFRAYQDYILADCKASEVQEFTAEFLEKVLEPSGWRAVWHTNVFKVLVEITDVDFAALKAVVRLAEPYLCDSQVSTFTMECMKELLDLKEHRLPLQELWVVFDDSGVFDQTALAIEHVRFFYQNIWRSWDEEEEDEYDYFVRCVEPRLRLHYDILEDRVPSGLIVDYHNLLSQCEESYRKFLNLRSSLSNCNSDSEQENISMVEGLKLYSEMEQLKQKLKLIENPLLRYVFGYQKNSNIQAKGVRSSGQKITHVVSSTMMAGLLRSLLTDRLCQEPGEEEREIQFHSDPLSAINACFEGDTVIVCPGHYVVHGTFSIADSIELEGYGLPDDIVIEKRGKGDTFVDCTGADIKISGIKFVQHDAVEGILIVHRGKTTLENCVLQCETTGVTVRTSAEFLMKNSDLYGAKGAGIEIYPGSQCTLSDNGIHHCKEGILIKDFLDEHYDIPKISMVNNIIHNNEGYGVVLVKPTIFSDLQENAEDGTEENKALKIQTSGEPDVAERVDLEELIECATGKMELCARTDPSEQVEGNCEIVNELIAASTQKGQIKKKRLSELGITQADDNLMSQEMFVGIVGNQFKWNGKGSFGTFLF
glycan array binding signal (z-score) [1]: 0.176 | glycan array binding signal (z-score) [2]: 5.01 | glycan array binding signal (z-score) [3]: -0.032 | glycan array binding signal (z-score) [4]: -0.645 | glycan array binding signal (z-score) [5]: 0.801 | glycan array binding signal (z-score) [6]: 2.1 | glycan array binding signal (z-score) [7]: 3.03 | glycan array binding signal (z-score) [8]: 0.056 | glycan array binding signal (z-score) (Gal3S(b1-3)GalNAc): -0.165 | glycan array binding signal (z-score) [9]: -0.428 | glycan array binding signal (z-score) (Gal6P(b1-4)GlcNAc): -0.929 | glycan array binding signal (z-score) (GalNAc(a1-3)GalNAc): -0.406 | glycan array binding signal (z-score) (GalNAc(b1-4)GlcNAc): -0.137 | glycan array binding signal (z-score) [10]: 2.96 | glycan array binding signal (z-score) (GalNAc(b1-4)GlcNAc6S): -0.496 | glycan array binding signal (z-score) [11]: 2.67 | glycan array binding signal (z-score) [12]: -0.274 | glycan array binding signal (z-score) (GlcNAc(b1-3)Man): -0.054 | glycan array binding signal (z-score) [13]: 0.166 | glycan array binding signal (z-score) [14]: -0.428 | glycan array binding signal (z-score) [15]: -0.09 | glycan array binding signal (z-score) [16]: -0.924 | glycan array binding signal (z-score) [17]: -1.12 | glycan array binding signal (z-score) [18]: 2.65 | glycan array binding signal (z-score) [19]: 2.41 | glycan array binding signal (z-score) [20]: -0.322 | glycan array binding signal (z-score) [21]: -0.847 | glycan array binding signal (z-score) [22]: 0.231 | glycan array binding signal (z-score) [23]: 0.247
